Measurements published in PubChem BioAssay (Tox21).
Records with an inconclusive call do not appear. Where a call stands in place of a potency, no number is given. Values without a mark were called inactive. The source made the active and inactive calls. Calls come from the whole dose curve; as a rule, active = well fitted cell-killing curve with a large enough effect in the repeat runs; inconclusive = weak or mixed curves, or effect the other way; inactive = flat fitted curve, though single readings scatter.

assay: cAMP Responsive Elements (CRE) small molecule antagonists, cell-based qHTS assay: qHTS cell viability counter screen (AID 2060913); settings: CRE-bla HEK293T viability, CellTiter-Glo luminescence, 5 h; series mostly up to 92.4 µM; note: nearly all actives have a fitted effect of over 40% in size
How it was run: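 Cytotoxicity counter screen multiplexed with the CRE-bla antagonist read: HEK293T cells in DMEM with dialyzed FBS and 25 mM HEPES were treated 3 hrs under 0.25 uM final NKH477, then viability measured by CellTiter-Glo luminescence.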
Potency is the fitted concentration of half-maximal effect.

Compound | Potency | viability change, negative = cytotoxic
CCCCNc1ccc(C(=O)OCCN(CC)CC)cc1 | inactive | 
CCCCN1C[C@H](O)[C@@H](O)[C@H](O)[C@H]1CO | inactive | 
OC1(c2ccc(Cl)c(C(F)(F)F)c2)CCN(CCCC(c2ccc(F)cc2)c2ccc(F)cc2)CC1 | 29.8 µM (active) | 
CNCCC(Oc1ccccc1OC)c1ccccc1 (stereo not given) | inactive | 
COC(=O)Nc1nc2ccc(S(=O)c3ccccc3)cc2[nH]1 (stereo not given) | inactive | 
Cc1c(C)c2c(c(C)c1OC(=O)CCC(=O)O)CC[C@@](C)(CCC[C@H](C)CCC[C@H](C)CCCC(C)C)O2 | inactive | 
CC(C)[C@H]1CC[C@@H](C)CC1=O | inactive | 
O=C(CCCN1CCC(O)(c2ccc(Br)cc2)CC1)c1ccc(F)cc1 | inactive | 
Nc1ccc2ccccc2c1S(=O)(=O)O | inactive | 
OCCC(F)(F)C(F)(F)C(F)(F)C(F)(F)C(F)(F)C(F)(F)C(F)(F)C(F)(F)F | inactive | 
Oc1ccc(C2(c3ccc(O)c(C4CCCCC4)c3)CCCCC2)cc1C1CCCCC1 | 43.3 µM (active) | 
Cc1nc(-c2ccccn2)ncc1C(=O)Nn1cc(C)c2cc(F)ccc21 | inactive | 
C=COCCCC | inactive | 
O=C(O)CCNC(=O)c1ccc(N=Nc2ccc(O)c(C(=O)O)c2)cc1 | inactive | 
O=C(O)c1cc(C(=O)O)cc([N+](=O)[O-])c1 | inactive | 
COc1ccc2cc1Oc1cc3c(cc1OC)CC[N+](C)(C)[C@H]3Cc1ccc(cc1)Oc1c(OC)c(OC)cc3c1[C@@H](C2)[N+](C)(C)CC3 | inactive | 
CCCCc1ccc2c(n1)[C@@H](c1ccc(OC)cc1C[C@H](C)C(=O)O)[C@H](C(=O)O)[C@H]2c1ccc2c(c1)OCO2 | inactive | 
O=C(O)c1cccnc1Nc1cccc(C(F)(F)F)c1 | inactive | 
Cc1nc2n(c(=O)c1CCN1CCC(C(=O)c3ccc(F)cc3)CC1)CCS2 | inactive | 
CC[C@H]1O[C@]2(CC[C@@H]1C)C[C@@H]1C[C@@H](C/C=C(\C)C[C@@H](C)/C=C/C=C3\CO[C@@H]4[C@H](O)C(C)=C[C@@H](C(=O)O1)[C@]34O)O2 | 30.4 µM (active) | 

Compound | Potency | viability change, negative = cytotoxic
O=C(O)O |  | 7.81% [at 8.39 µM]
CCC(C)COC(C)=O (stereo not given) | inactive | 
O=C(OCCOCCO)c1ccccc1Nc1cccc(C(F)(F)F)c1 | inactive | 
Brc1ccccn1 | inactive | 
CCN(CC)CC(=O)Oc1ccc(NC(C)=O)cc1 | inactive | 
O=C1c2c(O)ccc([N+](=O)[O-])c2C(=O)c2c([N+](=O)[O-])ccc(O)c21 | 27.1 µM (active) | 
CN(C)CCOc1ccccc1Cc1ccccc1 | inactive | 
c1ccc2c(c1)CCC2 | inactive | 
O=C(O)C(=O)Nc1cccc(-c2nn[nH]n2)c1 | inactive | 
O=C(O)c1ccc2cc(O)ccc2c1 | inactive | 
COc1cc(NCc2ccc3nc(N)nc(N)c3c2C)cc(OC)c1OC | inactive | 
COC(=O)Nc1nc2ccc(C(=O)c3ccccc3)cc2[nH]1 | inactive | 
CC=C(Cl)Cl | inactive | 
c1ccc([C@H]2CN3CCSC3=N2)cc1 | inactive | 
CN(C)CCCOc1nn(Cc2ccccc2)c2ccccc12 | inactive | 
O=C1CCc2ccc(OCCCCN3CCN(c4cccc(Cl)c4Cl)CC3)cc2N1 | inactive | 
CC(C)c1nc(CN(C)C(=O)N[C@H](C(=O)N[C@@H](Cc2ccccc2)C[C@H](O)[C@H](Cc2ccccc2)NC(=O)OCc2cncs2)C(C)C)cs1 | inactive | 
CC(=O)OC1CC(C)OC(C)O1 (stereo not given) | inactive | 
NCCCC(O)(P(=O)(O)O)P(=O)(O)O | inactive | 
COc1cc(NS(=O)(=O)c2ccc(N)cc2)nc(C)n1 | inactive | 
